Where “and” joins values, the source holds several entries; their conditions need not be identical. Equal values may be shown once.
These compounds were tested against T1, Transcription intermediary factor 1-alpha (Homo sapiens) (UniProt O15164). Settings: Compound concentration 20.0 uM, Protein concentration 2.0 uM, Result type QC Liability.
T1 sequence (whole entry): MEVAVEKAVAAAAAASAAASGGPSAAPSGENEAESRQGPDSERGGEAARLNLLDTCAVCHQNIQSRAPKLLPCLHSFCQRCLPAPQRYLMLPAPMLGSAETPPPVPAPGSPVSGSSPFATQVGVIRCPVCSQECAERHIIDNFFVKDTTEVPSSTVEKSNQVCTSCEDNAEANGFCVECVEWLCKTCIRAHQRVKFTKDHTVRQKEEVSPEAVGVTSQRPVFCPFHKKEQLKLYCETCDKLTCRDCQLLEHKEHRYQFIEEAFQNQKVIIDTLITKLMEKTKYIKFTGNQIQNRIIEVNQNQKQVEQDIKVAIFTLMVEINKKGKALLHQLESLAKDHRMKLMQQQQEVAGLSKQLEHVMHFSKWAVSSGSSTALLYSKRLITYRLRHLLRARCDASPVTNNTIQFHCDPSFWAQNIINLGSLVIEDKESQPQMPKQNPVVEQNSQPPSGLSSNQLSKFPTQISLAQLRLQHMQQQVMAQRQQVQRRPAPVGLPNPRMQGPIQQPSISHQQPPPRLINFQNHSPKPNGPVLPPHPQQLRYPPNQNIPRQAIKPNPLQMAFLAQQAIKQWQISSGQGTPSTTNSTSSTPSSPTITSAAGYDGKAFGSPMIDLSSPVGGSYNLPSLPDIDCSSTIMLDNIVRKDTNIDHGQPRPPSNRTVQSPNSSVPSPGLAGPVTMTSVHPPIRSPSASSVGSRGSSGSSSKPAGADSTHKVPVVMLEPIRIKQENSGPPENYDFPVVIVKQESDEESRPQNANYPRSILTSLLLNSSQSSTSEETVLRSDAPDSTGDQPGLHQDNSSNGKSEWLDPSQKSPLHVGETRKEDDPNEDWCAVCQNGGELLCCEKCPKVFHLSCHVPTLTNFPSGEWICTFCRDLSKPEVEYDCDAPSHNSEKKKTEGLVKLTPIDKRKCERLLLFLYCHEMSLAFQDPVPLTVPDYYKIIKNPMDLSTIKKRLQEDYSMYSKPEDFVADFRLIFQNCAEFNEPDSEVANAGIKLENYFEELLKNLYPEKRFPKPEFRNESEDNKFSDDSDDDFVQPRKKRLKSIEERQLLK
Compound `CCOC(=O)N1CCC(CN(Cc2ccc(Cl)cc2)Cc2ccc([N+](=O)[O-])s2)C1` (centres undefined) has a ΔTm of -4.19 °C.
`C[C@]12CC[C@@H]3c4ccc(O)cc4CC[C@H]3[C@@H]1C[C@H]1OC(=O)C[C@]12O` gave a ΔTm of 0.49 °C.
With `Cc1c(-c2c(F)cc(C(N)=O)c3[nH]c4c(c23)CC[C@H](C(C)(C)O)C4)cccc1-n1c(=O)c2cccc(F)c2n(C)c1=O` the ΔTm was 0.6 °C.
`COc1cc2nc(C)nc(NC3(c4ccccc4)CC3)c2cc1OC` was tested, and the ΔTm was 0.43 °C.
Work on `CCOC(=O)/N=C(\N)c1ccc(OCc2cccc(COc3ccc(C(C)(C)c4ccc(OC(=O)OCC)cc4)cc3)c2)cc1` yielded a ΔTm of -0.45 °C.
For `COC(=O)c1sccc1S(=O)(=O)Nc1ccc(Nc2ccccc2)cc1OC`, the ΔTm was 0.59 °C.
Compound `CCS(=O)(=O)Nc1cccc(Oc2cncc(Nc3ccc(I)cc3F)c2C(N)=O)c1` has a ΔTm of 1.47 °C.
`FC(F)(F)c1ccc(CNc2ccc(Cc3c[nH]c4ncc(Cl)cc34)cn2)cn1` showed a ΔTm of 1.98 °C.
In the case of `Fc1cccc(-n2cnc3c(NCc4nc5c(F)c(F)ccc5[nH]4)nc(N4CCOCC4)nc32)c1`, the ΔTm is reported as -0.44 °C.
In the case of `CCc1nc(-c2cccc(C)c2)c(-c2ccnc(NC(=O)c3ccccc3)c2)s1`, the ΔTm is reported as -1.26 °C.
`Cn1cc(-c2ccc(-c3cncc(Cl)c3N3CCC4(CCNC4=O)CC3)cc2)cn1` was tested, and the ΔTm was -2 °C.
`CN[C@@H](C)C(=O)N[C@H](C(=O)N1CCC[C@H]1C(=O)N[C@H]1c2ccccc2C[C@H]1OCC#CC#CCO[C@@H]1Cc2ccccc2[C@@H]1NC(=O)[C@@H]1CCCN1C(=O)[C@@H](NC(=O)[C@H](C)NC)C1CCCCC1)C1CCCCC1` was tested, and the ΔTm was -2.69 °C.
Compound `O=C(Cc1ccccc1)Nc1nnc(N2CC[C@@H]3[C@H]2CN3c2cccnn2)s1` has a ΔTm of -3.22 °C.
Work on `C[C@@H]1CC(=O)N(C2CC2)N=C1c1ccc(NC(=O)N2Cc3ccncc3C2)cc1` yielded a ΔTm of 0.48 °C.
`CCOC(=O)Nc1ccc2c(c1)N(C(=O)CN(CC)CC)c1ccccc1CC2` showed a ΔTm of -1.69 °C.
In the case of `O=C(Nc1cccc(Nc2nccc(Nc3cccc(C(F)(F)F)c3)n2)c1)C1CC1`, the ΔTm is reported as 1.03 °C.
For `CN(C)c1ccc(-c2cc3ncccc3c(OCCCCO)n2)cc1`, the ΔTm was -3.64 °C.
With `COCCc1ccc(-c2c(C)nc3c(N4CCOCC4)ccnn23)cn1` the ΔTm was -1.13 °C.
In the case of `O=C(O)c1ccc2c(c1)nc(NCc1ccccc1)c1ncncc12`, the ΔTm is reported as 0.06 °C.
`Cc1nc2ccc(Cl)cc2c(-c2ccccc2)c1CC(=O)O` was tested, and the ΔTm was 0.64 °C.
Compound `Nc1ncc2c(n1)-c1c([nH]c3ccc(C4CC4)cc13)CCCC2` has a ΔTm of -1.92 °C.
In the case of `C[C@H](NC(=O)c1cc(Cl)ccc1Oc1ccc(F)cc1)c1ccc(C(=O)O)cc1`, the ΔTm is reported as -0.34 °C.
`CCS(=O)(=O)c1cc2cc(C[C@@](O)(CC(C)(C)c3ccc(F)cc3C(N)=O)C(F)(F)F)[nH]c2cn1` was tested, and the ΔTm was 0.3 °C and -2.64 °C.
In the case of `Cc1cc(CN)cc(C)c1-c1ncn(C)c1-c1cncn1C`, the ΔTm is reported as 0.01 °C.
In the case of `CS(=O)(=O)CCNCc1ccc(-c2ccc3ncnc(Nc4ccc(OCc5cccc(F)c5)c(Cl)c4)c3c2)o1`, the ΔTm is reported as -3.02 °C.
`CCNc1ccc(-c2nn(-c3ccccc3C)c3c2C(C)Cc2nc(NC(=O)OC)sc2-3)cn1` (centres undefined) was tested, and the ΔTm was -3.54 °C.
`COc1cc(C(=O)NC2CCN(C)CC2)ccc1Nc1ncc2c(n1)N(C1CCCC1)CC(F)(F)C(=O)N2C` gave a ΔTm of -2.21 °C.
For `CCC(C)(C)CC[C@H](NC(=O)N1CCOCC1)C(=O)NC1(C#N)CCN(C)CC1`, the ΔTm was 0.53 °C.
Work on `CCCc1c(OCCCOc2ccc(OCC(=O)O)cc2)ccc(C(C)=O)c1O` yielded a ΔTm of -1.6 °C.
`Cc1cc(-c2nc(-c3ccc(OC(F)(F)F)cc3)no2)nn1Cc1ccnc(N2CCN(C3CC3)CC2)c1` gave a ΔTm of 0.28 °C.
`CN1CC(=O)N(C)c2cnc(Nc3ccc(NC(=O)Nc4cccc(C(=O)O)c4)cc3)nc21` gave a ΔTm of -0.69 °C.
`O=C(Cc1ccccc1)Nc1nnc(N2C[C@H]3C[C@@H]2CN3c2cccnn2)s1` was tested, and the ΔTm was -2.54 °C.
Work on `COCCNC1CCC(Nc2cc(-c3csc(NCC4(C#N)CCOCC4)n3)c(Cl)cn2)CC1` (centres undefined) yielded a ΔTm of -2.77 °C.
`COCCOCn1c(S(C)(=O)=O)nc2c1c(=O)n(C)c(=O)n2C` gave a ΔTm of 0.18 °C.
Work on `Cc1cn([C@@H](C)CC#N)c(=O)c2cc(Cn3nc(C(F)F)cc3Cl)nn12` yielded a ΔTm of -2.22 °C.
`CC(=O)N1CCN([C@H]2CCC[C@@H](NC(=O)c3cc4c(F)ccc(C)c4[nH]3)C2)CC1` was tested, and the ΔTm was -1.5 °C.
Compound `CN1C(=O)c2ccccc2N(C)c2nc(Nc3cnn(C4CCNCC4)c3)ncc21` has a ΔTm of -1.94 °C.
Work on `Cn1cnc(Cn2ccc3ccc(CNCc4[nH]c5ccccc5c4[C@H]4NC(=O)c5ccc(O)cc54)cc32)c1` yielded a ΔTm of 0.2 °C.
`O=C(O)[C@]1(Cc2cccc(Nc3nccs3)n2)CC[C@@H](Oc2cccc(Cl)c2F)CC1` was tested, and the ΔTm was -1.24 °C.
